Screening results from PubChem BioAssay.
Shown are actives, neighbours in structure and some others; about 3.6% of the full set was active somewhere.
KKLEB tox: reduces viability of KKLEB cystic fibrosis airway cells | AID 602141 | 360,000 compounds, 0.36% hits | KKLEB CF airway cells viability, ATPlite luminescence, overnight; hits give low values; cells stimulated with P. aeruginosa culture filtrate | activity change (cytotoxicity), % at 5 µM;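 active = corrected activity change at or below -50% at 5 µM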
LGR2 antag: inhibitors of bursicon-induced Drosophila LGR2 receptor cAMP signaling. 380,000 compounds, 0.35% hits. inhibition, % at 9.99 µM. HEK293 LGR2, CRE-luciferase, bursicon-stimulated, 4 h. AID 720647;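 active = drop in luminescence signal, shown as inhibition above about 50% in the replicate tests, limit read from the data, passing the limit was not always enough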;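 note: agonist challenge used bursicon conditioned medium at about half maximal strength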
HSP90 refold inh: inhibitors of HSP90 luciferase refolding in rabbit reticulocyte lysate; 290,000 compounds, 0.91% hits; luciferase refolding luminescence, 3 h; inhibition, % at 5.6 µM;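 active = inhibition above the screen-wide mean plus 3 SD, computed separately per campaign, cut at about 16% in these data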;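 note: 0% = DMSO wells and 100% = 60 µM geldanamycin wells; inhibitors lower the luminescence because luciferase stays unfolded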
CF NFkB block: blocks PAF-induced NF-kB reporter in cystic fibrosis cells. KKLEB NF-kB-GFP reporter, GFP fluorescence overnight. inhibition, % at 5 µM. 360,000 compounds, 0.86% hits. AID 588850;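 active = at least 50% inhibition at 5 µM, scaled per plate between neutral and stimulator controls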;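 note: PAF is a Pseudomonas aeruginosa culture filtrate used as stimulus; plate controls were PAF-stimulated DMSO wells for no effect and unstimulated DMSO wells for full effect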
Peg3 prom inh-1: Peg3 promoter activity inhibition. HeLa PEG-Prom luciferase reporter, luminescence, overnight. inhibition, % at 20 µM. 360,000 compounds, 1.7% hits;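 active = inhibition of at least 50% at 20 µM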
Mdm2 MdmX PPI: human Mdm2/MdmX binding inhibition | O15151+Q00987 | SaOS-2 split-luciferase Mdm2/MdmX complementation, luminescence | inhibition, % at 8 µM | 330,000 compounds, 3% hits | AID 485346;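 active = inhibition of at least 50% at 8 µM in the primary screen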
Target sequence (O15151 whole entry, looked up): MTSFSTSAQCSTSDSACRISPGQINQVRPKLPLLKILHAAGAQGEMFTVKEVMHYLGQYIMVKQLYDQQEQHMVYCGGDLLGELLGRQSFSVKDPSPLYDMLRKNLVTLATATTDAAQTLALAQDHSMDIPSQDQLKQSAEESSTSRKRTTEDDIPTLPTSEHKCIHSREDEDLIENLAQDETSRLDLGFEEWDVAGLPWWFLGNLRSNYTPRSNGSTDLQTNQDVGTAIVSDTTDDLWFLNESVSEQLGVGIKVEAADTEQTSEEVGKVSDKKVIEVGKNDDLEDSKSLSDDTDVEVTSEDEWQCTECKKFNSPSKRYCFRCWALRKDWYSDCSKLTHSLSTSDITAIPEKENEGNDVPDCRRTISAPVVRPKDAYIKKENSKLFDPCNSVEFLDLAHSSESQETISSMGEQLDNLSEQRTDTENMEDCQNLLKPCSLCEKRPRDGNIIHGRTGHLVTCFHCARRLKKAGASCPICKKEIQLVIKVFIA
Target sequence (Q00987 whole entry, looked up): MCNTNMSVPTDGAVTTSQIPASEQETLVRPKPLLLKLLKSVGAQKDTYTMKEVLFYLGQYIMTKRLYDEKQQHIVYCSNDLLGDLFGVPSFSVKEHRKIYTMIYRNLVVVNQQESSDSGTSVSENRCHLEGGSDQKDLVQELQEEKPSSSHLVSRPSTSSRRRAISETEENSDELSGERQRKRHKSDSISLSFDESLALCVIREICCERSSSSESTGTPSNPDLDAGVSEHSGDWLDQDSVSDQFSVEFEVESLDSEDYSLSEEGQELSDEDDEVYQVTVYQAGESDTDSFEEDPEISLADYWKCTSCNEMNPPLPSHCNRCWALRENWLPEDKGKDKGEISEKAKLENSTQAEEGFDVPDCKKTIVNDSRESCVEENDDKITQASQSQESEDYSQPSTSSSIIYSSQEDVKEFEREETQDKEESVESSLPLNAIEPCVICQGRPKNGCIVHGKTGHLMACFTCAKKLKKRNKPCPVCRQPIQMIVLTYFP
Mdm2 MdmX conf: confirmation of human Mdm2/MdmX interaction inhibitors; shares compounds with Mdm2 MdmX PPI; Mdm2-MdmX binding, luminescent assay; inhibition, % at 8 µM; 10,000 compounds, 55% hits; AID 489028; in the data active = inhibition above about 40%
FLuc counter: inhibits full-length luciferase, flagging false Mdm2/MdmX hits; AID 504607; 6,200 compounds, 77% hits; inhibition, % at 8 µM; shares compounds with Mdm2 MdmX PPI; SaOS-2 full-length luciferase counterscreen, luminescence;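 active = mean inhibition at 8 µM reaching about 37%, which flags the compound as non-specific, limit read from the data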;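 note: p53-null SaOS-2 cells with luciferase driven by a doxycycline-inducible promoter; compound on cells about two nights before reading with doxycycline added after day one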
Peg3 prom inh-2: confirmation of Peg3 promoter inhibitors | shares compounds with Peg3 prom inh-1 | HeLa PEG-Prom luciferase reporter, luminescence, overnight | inhibition, % at 20 µM | 1,300 compounds, 84% hits | AID 602417;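 active = at 20 µM dose, 40% or more inhibition averaged across four replicates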
Starred values were filed as active, the others as inactive; x = not tested or not shown.

SMILES	KKLEB tox	LGR2 antag	HSP90 refold inh	CF NFkB block	Peg3 prom inh-1	Mdm2 MdmX PPI	Mdm2 MdmX conf	FLuc counter	Peg3 prom inh-2
C/C(=N\NC(=O)c1nnn(-c2nonc2N)c1-c1ccccc1)c1ccccc1O	-1	22	-4	19	73*	82*	84*	51*	67*
CC(=O)c1sc2c(c1OC(=O)c1ccc(Cl)cc1Cl)c(=O)n(-c1ccccc1)c(=S)n2-c1ccccc1	-17	15	5	54*	80*	95*	92*	12	59*
Cc1cccc(/C(N)=N/OC(=O)c2ccncc2)c1	-2	-38	0	2	-333	-105	x	x	x
O=C(Nc1nc2ccccc2s1)Nc1ccc([N+](=O)[O-])cc1Cl	x	x	-1	x	x	42	x	x	x
CCn1cc(/C=C/c2cc[n+](C)cc2)c2ccccc21	-5	12	13	-67	45	x	x	x	x
O=C(C1CCC1)N1CC2(C1)[C@@H](c1ccccc1)[C@@H](CO)N2Cc1nccs1	x	-25	x	x	x	x	x	x	x
COc1ccc(-c2ccc(-c3nc4c(c(=O)[nH]c(=O)n4Cc4ccccc4)n3C)o2)c([N+](=O)[O-])c1	-37	-41	2	21	57*	-14	x	x	16
COc1ccccc1CN(C)C(=O)c1cc(-c2cccs2)nc2ccccc12	-4	6	2	-10	69*	61*	39	57*	81*
CCCCN(C)CCNC(=O)c1cc(-c2cccnc2)nc2ccc(S(=O)(=O)N3CCC(C)CC3)cc12	-5	10	-2	14	96*	96*	26	x	74*
CCn1c(/C=C2\C(=O)Nc3ccccc32)nc2ccccc2c1=O	-17	12	1	9	52*	8	x	x	35
CCN(CC)CCn1c2ccccc2c2cnc(N)c(C#N)c21	-4	-4	2	27	91*	63*	27	x	94*
CC1=CC(=Nc2c(C)n(C)n(-c3ccccc3)c2=O)C=C(C)C1=O	1	2	1	14	1	77*	26	x	x
CC(=O)NC(c1ccc(Cl)cc1)c1ccc2cccnc2c1O (stereo unspecified)	-32	x	x	6	60*	x	x	x	70*
CN(C)c1ccc(/C=C/C(O)=C2/C(=O)N(C)C3(C)CC2c2ccccc2O3)cc1 (stereo unspecified)	x	x	0	x	x	x	x	x	x
C[C@H]1CN([C@@H](C)CO)C(=O)Cc2cc(NC(=O)Cc3cn(C)c4ccccc34)ccc2O[C@@H]1CN(C)C(=O)Nc1ccccc1	x	13	x	x	x	x	x	x	x
O=C(CCl)Nc1cccc(Oc2cnccn2)c1	8	4	1	-31	22	33	x	x	x
O=C(c1cc(-c2ccccc2)nn1-c1ccccc1)N1CCN(S(=O)(=O)c2ccc(F)cc2)CC1	-2	-7	x	16	36	48	x	x	x
Cc1ccc(S(=O)(=O)Nc2ccc3c(c2)C(=O)N([C@@H](C)CO)C[C@@H](C)[C@H](CN(C)Cc2ccccc2)OCCCC[C@@H](C)O3)cc1	x	21	x	x	x	x	x	x	x
COc1cc(/C=C/[N+](=O)[O-])ccc1OC(=O)/C=C/c1ccc(F)cc1	-4	x	10	-30	103*	73*	71*	51*	52*
COc1ccccc1N1CCN(C(=O)c2noc(C)c2[N+](=O)[O-])CC1	7	3	10	-10	8	9	x	x	x
Cn1cc(C(=O)c2ccc(Cl)cc2Cl)cc1C(=O)N/N=C(\N)COc1ccccc1	3	x	5	-1	26	22	x	x	x
COc1ccccc1/C=N/NC(=O)c1ccc(C)nc1	13	15	2	-15	9	23	x	x	x
C[C@@H]1CN([C@@H](C)CO)C(=O)c2cc(NC(=O)C3CC3)ccc2O[C@@H]1CN(C)Cc1ccc2c(c1)OCO2	x	0	x	x	x	x	x	x	x
COc1ccc(C(=O)Nc2ccc3c(c2)C(=O)N(C)C[C@@H](OC)[C@@H](C)CN[C@@H](C)CO3)cc1	x	-21	x	x	x	x	x	x	x
COC(=O)C[C@H]1CC[C@@H]2[C@@H](COc3ccc(NC(=O)c4cscn4)cc3C(=O)N2C)O1	x	4	x	x	x	x	x	x	x
SMILES	KKLEB tox	LGR2 antag	HSP90 refold inh	CF NFkB block	Peg3 prom inh-1	Mdm2 MdmX PPI	Mdm2 MdmX conf	FLuc counter	Peg3 prom inh-2
N/C(Cc1ccc([N+](=O)[O-])cc1)=N\OC(=O)c1ccc(Br)cc1	4	-19	-1	-6	-4	13	x	x	x
Cc1nc(N2CCN(c3ccccc3O)CC2)c2c(-c3ccccc3)csc2n1	26	8	7	45	66*	52*	55*	59*	66*
O=C1c2cccc(NCCNCCO)c2C(=O)c2cccc(NCCNCCO)c21	13	92*	x	-82	99*	x	x	x	-2
NC(N)=N/N=C/c1cccc(Cl)c1Cl	-11	25	-5	-1	76*	20	x	x	80*
CNC[C@H](CC1CCCCC1)NC[C@H](Cc1ccccc1)NCCC12CC3CC(CC(C3)C1)C2	-85*	101*	4	65*	99*	100*	100*	52*	100*
Cn1c(NCCN2CCCC2)nc2cc(-c3ccccc3)sc2c1=O	17	-26	x	-41	-11	x	x	x	x
Cn1nnnc1Sc1ncnc2scc(-c3cccc4ccccc34)c12	-43	3	x	48	98*	97*	55*	22	97*
CCCn1c(C)cc(C(=O)COC(=O)c2cc(=O)[nH]c3ccccc23)c1C	-33	-60	x	-10	-238	x	x	x	x
O=C(O)c1ccc(-c2nc(-c3ccccc3)c(-c3cccs3)[nH]2)cc1	-1	-5	-3	8	16	8	x	x	x
CSc1cccc(NC(=O)C(=O)NCc2ccccc2)c1	-2	-4	-5	4	-11	26	x	x	x
COc1cccc(/C=N/NC(=O)c2c(C)nc3ccc(Cl)cn23)c1O	0	14	-5	-14	56*	68*	78*	34	71*
O=S(=O)(c1ccc(Cl)cc1)N1CCN(Cc2ccc(O)c3ncccc23)CC1	-2	6	7	6	52*	77*	67*	25	56*
CCNC(=O)Nc1ccc2c(c1)C(=O)N(C)[C@H]1CC[C@H](CC(=O)Nc3ccccc3Cl)O[C@@H]1CO2	x	-8	x	x	x	x	x	x	x
C=CCn1c(N)c(C(=O)Nc2cccc(C)c2)c2nc3ccccc3nc21	6	x	4	-24	18	67*	21	x	x
